Several values for one entry are separate records, joined by “and”; a condition that tells them apart may be missing. Identical values can stand only once. Inconclusive results are not listed. Activity calls are given as the source filed them. Unless noted, calls follow the shape of the dose curve; as a rule, active = well fitted curve in the direction sought with a large enough effect; inconclusive = small, poorly fitted or top-dose-only effect, or another doubt; inactive = no such curve, though single readings can be large; an effect the other way counts as inactive or inconclusive. Where a SMILES comes first, the peptide text is derived from it.
Assays:
[1] = test system: Zika virus NS2B-NS3 protease; assay: Primary screen GU AMC qHTS for Zika virus inhibitors (AID 1347154);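 also: 0% = no-inhibitor control and -100% = no-enzyme control; nearly all actives have a fitted effect of over 70% in size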
Summary of the method: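 Unlinked Zika NS2B hydrophilic domain–NS3 protease complex at 25 nM in 10 mM Tris-HCl pH 8.0, 0.01% Tween 20, with an AMC peptide substrate. Fluorescence change (340/450 nm) over 15 min at room temperature, normalized to controls, fitted to 4-parameter Hill.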

[2] = Primary qHTS for small molecule stabilizers of the endoplasmic reticulum resident proteome: Secreted ER Calcium Modulated Protein (SERCaMP) assay (AID 1508630); also: % is scaled to controls: 0 for no effect and ±100 for the full control effect
Summary of the method: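 GLuc-SERCaMP-expressing SH-SY5Y cells, pretreated 16 h with compound, are challenged with thapsigargin to empty ER calcium stores; after 4 h, coelenterazine is added directly to the medium and luminescence is imaged.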

[3] = AP1 Signaling Pathway (AID 357; active = well fitted curve in either direction with a large enough effect, not every such curve was filed as active; also: % is scaled to controls: 0 for no effect and ±100 for the full control effect)
Summary of the method: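 AP-1-bla ME-180 cells with beta-lactamase reporter under AP-1 response element, stimulated with EC50 EGF; compounds titrated, 5 hours at 37 degrees Celsius. CCF4 read at 460/530 nm ratio; positive and negative modulators judged by AC50.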

[4] = target: Cytochrome P450 1A2 (Homo sapiens) (UniProt P05177); assay: p450-cyp1a2 (AID 410; calls by dose curve;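 also: -100% = full effect of reference inhibitor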)
Chain of Cytochrome P450 1A2 (Homo sapiens) (P05177 whole entry, looked up): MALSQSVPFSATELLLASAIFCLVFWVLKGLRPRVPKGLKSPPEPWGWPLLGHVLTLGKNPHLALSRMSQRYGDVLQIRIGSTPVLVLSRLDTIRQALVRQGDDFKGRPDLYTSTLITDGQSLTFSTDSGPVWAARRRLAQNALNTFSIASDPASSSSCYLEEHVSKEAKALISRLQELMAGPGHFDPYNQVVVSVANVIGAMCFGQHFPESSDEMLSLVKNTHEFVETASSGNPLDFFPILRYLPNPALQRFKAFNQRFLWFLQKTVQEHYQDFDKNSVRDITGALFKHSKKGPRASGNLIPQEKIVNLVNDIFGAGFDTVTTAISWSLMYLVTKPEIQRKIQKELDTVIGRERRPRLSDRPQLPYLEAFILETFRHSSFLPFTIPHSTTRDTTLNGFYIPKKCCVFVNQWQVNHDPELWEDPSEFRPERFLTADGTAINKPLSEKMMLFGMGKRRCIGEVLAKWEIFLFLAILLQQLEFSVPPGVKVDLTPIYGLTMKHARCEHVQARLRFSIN
Summary of the method: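 Luminescent readout of luciferin formed from Luciferin-ME by human CYP1A2; data normalized against complete inhibition by 57 uM furafylline. Enzyme 20nM, substrate 100uM at Km, 100mM KPO4 buffer, 60 min reaction at room temperature.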

[5] = NFAT Signaling Pathway (AID 444; active = well fitted curve in either direction with a large enough effect, not every such curve was filed as active;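 also: carbachol stimulus at about its EC50 of 1 µM final; % is scaled to controls: 0 for no effect and ±100 for the full control effect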); settings: Jurkat NFAT-bla M1, carbachol, beta-lactamase ratio, 5 h
Summary of the method: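 Jurkat cells with NFAT-driven β-lactamase reporter and co-expressed M1 receptor, stimulated with carbachol (final 1 uM, ~EC50), compound titration, 5 h at 37 °C. CCF4 loaded 1 h at RT; 460/530 nm ratio gave %activity and AC50.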

[6] = target: Mitogen-activated protein kinase 10 (Mus musculus) (UniProt Q61831); assay: JNK3 AlphaScreen Assay (AID 530; active = well fitted curve in either direction with a large enough effect, not every such curve was filed as active;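 also: kinase came from lysate of stimulated human HepG2 cells; signal reports phosphorylation of biotinylated GST-cJun 1-79 at Ser73 with 10 µM ATP; % is scaled to controls: 0 for no effect and ±100 for the full control effect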)
Summary of the method: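 Pre-activated (IL-1β/TNFα) JNK3 in HepG2 lysates phosphorylates biotin-GST-cJun(1-79), 10 uM ATP; anti-phospho-cJun(Ser73) AlphaScreen read at room temperature, pH 7.6 Tris buffer. Compounds pre-incubated 15 min as titrations.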

[7] = target: Cytochrome P450 2D6 (Homo sapiens) (UniProt P10635); assay: qHTS Assay for Inhibitors and Substrates of Cytochrome P450 2D6 (AID 891); also: potency is read from the fitted curve at half-maximal effect; nearly all actives have a fitted effect of over 60% in size
Chain of Cytochrome P450 2D6 (Homo sapiens) (P10635 whole entry, looked up): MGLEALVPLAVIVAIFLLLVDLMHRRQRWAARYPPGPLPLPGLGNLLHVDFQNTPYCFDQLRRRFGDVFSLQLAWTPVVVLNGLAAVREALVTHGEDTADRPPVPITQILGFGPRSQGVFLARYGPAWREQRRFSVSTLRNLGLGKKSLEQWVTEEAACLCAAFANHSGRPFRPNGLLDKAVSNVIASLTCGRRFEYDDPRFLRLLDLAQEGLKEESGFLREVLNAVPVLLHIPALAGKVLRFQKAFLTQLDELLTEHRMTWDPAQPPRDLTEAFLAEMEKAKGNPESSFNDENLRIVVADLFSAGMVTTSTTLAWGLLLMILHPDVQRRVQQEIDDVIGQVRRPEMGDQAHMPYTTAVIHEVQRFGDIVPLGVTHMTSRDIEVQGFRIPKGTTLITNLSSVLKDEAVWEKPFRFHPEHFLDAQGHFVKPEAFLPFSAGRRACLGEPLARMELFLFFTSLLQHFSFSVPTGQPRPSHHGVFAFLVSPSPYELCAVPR
Summary of the method: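 Human CYP2D6 (5 nM) with 30 uM Luciferin-ME EGE (at Km) in 100 mM KPO4, compound preincubated 10 min, then NADPH regeneration system for 60 min at room temperature. Luciferin read by luminescence; normalized to 1.43 uM quinidine.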

[8] = qHTS Assay for Lipid Storage Modulators (AID 1519; calls by dose curve); settings: Drosophila S3 cells, BODIPY lipid droplet/cell ratio, laser cytometry, cells loaded with oleic acid
Summary of the method: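 Cells seeded at 5,000 per well were treated with compounds over a concentration series and loaded with oleic acid (400 uM, as added). Lipid droplet fluorescence (488 nm excitation, 500-530 nm channel) was read by laser-scanning cytometry and normalized to 20 uM Triacsin C.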

[9] = target: Ubiquitin carboxyl-terminal hydrolase 1 (Homo sapiens) (UniProt O94782); assay: Inhibitors of USP1/UAF1: Pilot qHTS (AID 504865);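 also: rhodamine fluorescence freed from ubiquitin-rhodamine substrate followed over time; top concentration of the series differs between compounds; % is scaled to controls: 0 for no effect and ±100 for the full control effect; nearly all actives have a fitted effect of over 35% in size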
Chain of Ubiquitin carboxyl-terminal hydrolase 1 (Homo sapiens) (O94782 whole entry, looked up): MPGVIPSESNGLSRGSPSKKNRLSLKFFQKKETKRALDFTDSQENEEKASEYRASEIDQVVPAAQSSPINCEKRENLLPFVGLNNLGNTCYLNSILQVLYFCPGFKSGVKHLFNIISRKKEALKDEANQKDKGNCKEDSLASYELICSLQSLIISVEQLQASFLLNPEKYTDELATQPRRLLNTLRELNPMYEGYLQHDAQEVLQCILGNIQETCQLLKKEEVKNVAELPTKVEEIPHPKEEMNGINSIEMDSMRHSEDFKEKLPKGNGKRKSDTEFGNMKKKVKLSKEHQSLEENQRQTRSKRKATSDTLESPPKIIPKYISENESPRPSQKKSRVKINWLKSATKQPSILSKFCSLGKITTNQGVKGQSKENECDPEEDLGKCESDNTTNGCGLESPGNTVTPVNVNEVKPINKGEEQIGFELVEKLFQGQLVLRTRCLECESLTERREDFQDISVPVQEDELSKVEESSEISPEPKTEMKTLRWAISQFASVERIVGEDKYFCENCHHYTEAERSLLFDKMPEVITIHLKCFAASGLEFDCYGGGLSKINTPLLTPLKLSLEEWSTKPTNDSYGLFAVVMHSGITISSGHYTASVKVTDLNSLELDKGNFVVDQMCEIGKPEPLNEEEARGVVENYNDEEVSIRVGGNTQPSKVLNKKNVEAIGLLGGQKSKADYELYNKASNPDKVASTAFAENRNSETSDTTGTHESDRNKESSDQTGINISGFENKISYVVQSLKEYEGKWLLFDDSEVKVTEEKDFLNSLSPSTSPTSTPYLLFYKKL
Summary of the method: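 Deubiquitinase activity followed as kinetic rhodamine fluorescence release from 150 nM Ub-Rho. 1 nM USP1/UAF1 with compound, after 15 min room-temperature preincubation, in HEPES pH 7.8 buffer containing TCEP, EDTA, BSA and Tween-20.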

[10] = target: DNA dC->dU-editing enzyme APOBEC-3G (Homo sapiens) (UniProt Q9HC16); assay: qHTS for inhibitors of Vif-A3G interactions: Validation (AID 588379); also: 0% is about no effect
Chain of DNA dC->dU-editing enzyme APOBEC-3G (Homo sapiens) (Q9HC16 whole entry, looked up): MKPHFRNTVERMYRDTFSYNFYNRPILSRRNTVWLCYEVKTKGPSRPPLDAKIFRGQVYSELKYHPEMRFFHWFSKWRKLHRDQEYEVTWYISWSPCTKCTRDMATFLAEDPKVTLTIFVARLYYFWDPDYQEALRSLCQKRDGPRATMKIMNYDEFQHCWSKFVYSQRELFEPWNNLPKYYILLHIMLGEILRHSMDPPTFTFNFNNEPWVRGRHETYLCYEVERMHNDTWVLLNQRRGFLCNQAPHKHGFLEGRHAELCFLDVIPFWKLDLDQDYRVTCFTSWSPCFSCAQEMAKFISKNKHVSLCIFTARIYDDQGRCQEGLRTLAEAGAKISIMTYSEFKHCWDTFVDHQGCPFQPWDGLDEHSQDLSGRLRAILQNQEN
Summary of the method: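 HeLa cells stably expressing Vif and A3G-eYFP, 700 cells/well, incubated overnight at 37 deg C, then exposed to compound overnight at 37 deg C. Inhibition of Vif-mediated degradation read as increased yellow fluorescence (Ex 488/Em 500-530) by laser-scanning cytometry.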

[11] = target: Glucocorticoid receptor (Homo sapiens) (UniProt P04150); assay: GR-GFP Redistribution (AID 450;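 active = compounds whose dose series gives a full or clear partial fitted curve of increased nuclear translocation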; also: potency is read from the fitted curve at half-maximal effect); settings: U2OS GR-GFP nuclear translocation, laser cytometry, 2 h
Chain of Glucocorticoid receptor (Homo sapiens) (P04150 whole entry, looked up, the tested form may be a part): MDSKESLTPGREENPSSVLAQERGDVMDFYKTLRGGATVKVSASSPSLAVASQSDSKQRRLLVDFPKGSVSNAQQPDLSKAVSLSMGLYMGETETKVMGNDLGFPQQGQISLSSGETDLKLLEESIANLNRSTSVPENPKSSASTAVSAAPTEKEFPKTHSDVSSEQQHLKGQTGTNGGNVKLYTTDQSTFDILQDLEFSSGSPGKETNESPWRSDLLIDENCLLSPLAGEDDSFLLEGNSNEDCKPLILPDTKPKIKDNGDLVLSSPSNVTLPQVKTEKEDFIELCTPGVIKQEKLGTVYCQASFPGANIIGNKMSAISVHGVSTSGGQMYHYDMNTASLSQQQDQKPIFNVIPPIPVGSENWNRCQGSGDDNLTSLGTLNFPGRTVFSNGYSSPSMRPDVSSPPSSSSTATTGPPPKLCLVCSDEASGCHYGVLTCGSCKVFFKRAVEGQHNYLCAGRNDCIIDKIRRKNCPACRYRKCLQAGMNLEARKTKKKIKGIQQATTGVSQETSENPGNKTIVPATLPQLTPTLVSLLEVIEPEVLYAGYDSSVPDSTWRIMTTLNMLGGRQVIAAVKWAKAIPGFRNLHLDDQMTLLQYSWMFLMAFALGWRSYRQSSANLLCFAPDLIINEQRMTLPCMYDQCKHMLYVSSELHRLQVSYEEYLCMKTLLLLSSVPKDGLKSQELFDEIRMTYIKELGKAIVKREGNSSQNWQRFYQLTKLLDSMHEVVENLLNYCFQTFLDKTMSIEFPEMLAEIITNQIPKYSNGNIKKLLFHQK

[12] = target: Glucocorticoid receptor (Homo sapiens) (UniProt P04150); assay: GR-EFC Redistribution (AID 451; calls by dose curve; also: potency is read from the fitted curve at half-maximal effect); settings: CHO-K1 GR-EFC translocation, beta-gal luminescence, 2 h
Summary of the method: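 CHO-K1 cells expressing nuclear EA and GR-ED fragments of b-gal; compounds titrated up to 46 uM final, 2 h at 37 C. GR nuclear translocation read as complemented b-gal luminescence after 1 h RT detection.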

[13] = target: Cytochrome P450 3A4 (Homo sapiens) (UniProt P08684); assay: qHTS Assay for Activators of Cytochrome P450 3A4 (AID 885); also: nearly all actives have a fitted effect of over 65% in size
Chain of Cytochrome P450 3A4 (Homo sapiens) (P08684 whole entry, looked up): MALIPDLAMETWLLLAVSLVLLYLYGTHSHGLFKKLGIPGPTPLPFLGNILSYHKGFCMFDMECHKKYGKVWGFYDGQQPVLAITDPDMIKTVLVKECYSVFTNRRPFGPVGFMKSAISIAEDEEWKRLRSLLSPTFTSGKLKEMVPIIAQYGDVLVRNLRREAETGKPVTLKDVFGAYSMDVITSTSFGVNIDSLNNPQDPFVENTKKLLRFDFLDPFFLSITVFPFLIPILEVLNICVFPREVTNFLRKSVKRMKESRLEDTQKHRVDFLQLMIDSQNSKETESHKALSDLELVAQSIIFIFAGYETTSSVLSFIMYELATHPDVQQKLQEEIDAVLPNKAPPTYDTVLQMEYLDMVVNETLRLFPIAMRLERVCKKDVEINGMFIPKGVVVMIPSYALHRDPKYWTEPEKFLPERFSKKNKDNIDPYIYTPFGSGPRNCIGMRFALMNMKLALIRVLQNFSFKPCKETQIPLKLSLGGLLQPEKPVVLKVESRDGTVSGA
Summary of the method: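 20nM CYP3A4 + 25uM Luciferin-PPXE (=KM), 200mM KPO4; cpd 10 min RT; NADPH regen, 60 min RT; stop w/ detection buffer, 20 min; luminescence. Normalized to 57 uM ketoconazole.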

[14] = qHTS Assay for Identification of Small Molecule Agonists for Hypoxia Response Element Signaling Pathway (AID 914; active = well fitted activation curve with a large enough effect in the signal ratio, with a control signal flat, not every such curve was filed as active; the % refers to the signal ratio; also: % of control where 0% means no effect); settings: ME-180 (cervical carcinoma) HRE-bla reporter, beta-lactamase ratio, CoCl2, 17 h; activation: stronger effect = higher value
Summary of the method: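 qHTS titration; ME-180 HRE-bla cells; EC50 CoCl2 co-treatment, 17 h at 37 degrees Celsius; CCF4 dye, ex 405nm, em 460nm and 530nm; %Activity from ratio; AC50.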

[15] = qHTS Assay for Identification of Small Molecule Antagonists for Thrombopoietin (TPO) Signaling Pathway (AID 918); settings: TPO-dependent cell signaling reporter, antagonist mode; also: potency is read from the fitted curve at half-maximal effect; nearly all actives have a fitted effect of over 60% in size
Summary of the method: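 Ba/F3 (murine, hTPO-R, GPIIb-luc reporter); overnight IL-3 withdrawal; cpd + TPO 26 pM final (EC50); 24 h 37 C/5% CO2; Steadylite luminescence after 10 min RT.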

[16] = target: Muscarinic acetylcholine receptor M1 (Rattus norvegicus) (UniProt P08482); assay: qHTS Assay for Antagonists of Acetylcholine Muscarinic M1 Receptor: Measurement of IP-One Response (AID 944); also: nearly all actives have a fitted effect of over 75% in size
Chain of Muscarinic acetylcholine receptor M1 (Rattus norvegicus) (P08482 whole entry, looked up): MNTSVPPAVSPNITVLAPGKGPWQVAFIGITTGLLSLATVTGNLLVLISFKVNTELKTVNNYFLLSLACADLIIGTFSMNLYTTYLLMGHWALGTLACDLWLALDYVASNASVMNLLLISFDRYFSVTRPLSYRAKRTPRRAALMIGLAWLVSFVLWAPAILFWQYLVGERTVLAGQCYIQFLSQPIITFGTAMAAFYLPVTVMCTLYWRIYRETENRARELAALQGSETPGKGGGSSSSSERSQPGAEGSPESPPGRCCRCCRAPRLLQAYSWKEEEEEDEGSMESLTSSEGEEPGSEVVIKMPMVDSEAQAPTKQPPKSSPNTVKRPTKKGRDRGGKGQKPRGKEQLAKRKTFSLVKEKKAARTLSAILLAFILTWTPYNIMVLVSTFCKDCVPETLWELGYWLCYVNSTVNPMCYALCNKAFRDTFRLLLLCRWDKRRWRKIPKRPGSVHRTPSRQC
Summary of the method: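 M1-CHO (rat), 2000 cells/well, overnight recovery; cpd 10 min; carbachol EC80 (200 nM), 30 min, HEPES buffer + 50 mM LiCl pH 7.4; IP-One HTRF, Ex 337, Em 620/665 nm.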

[17] = target: Pyruvate kinase (Leishmania mexicana) (UniProt Q27686); assay: qHTS Validation Assay for Inhibitors of Leishmania Mexicana Pyruvate Kinase (AID 945);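 also: 0% = DMSO only neutral control wells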
Summary of the method: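 Read-out: luminescence from PKLight stop/detection reagent, data normalized to DMSO. Reaction: 0.2 nM E451W LmPYK, 0.5 mM PEP, 0.1 mM ADP, pH 7.2, 1 h room temperature.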

[18] = target: Pyruvate kinase PKM (Homo sapiens) (UniProt P14618); assay: qHTS Assay for Activators of Human Muscle Pyruvate Kinase (AID 954; active = well fitted curve in the direction sought with a large enough effect, not every such curve was filed as active;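 also: 0% = uninhibited enzyme and -100% = no enzyme or full thiadiazolimine inhibition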)
Summary of the method: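 Luminescence from a luciferase ATP-detection/stop reagent reported PKM2 activity. Reactions contained 0.1 nM purified human enzyme, 0.5 mM PEP, 0.1 mM ADP and 7 mM MgCl2 at pH 7.2, run 1 h at RT.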

[19] = target: Alpha-galactosidase (Coffea arabica) (UniProt Q42656); assay: Counterscreen for Glucocerebrosidase Inhibitors: qHTS Assay for Coffee Bean alpha-Galactosidase at pH 4.5 (AID 957);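 also: plate controls were enzyme alone for no effect and no enzyme for full effect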
Chain of Alpha-galactosidase (Coffea arabica) (Q42656 whole entry, looked up): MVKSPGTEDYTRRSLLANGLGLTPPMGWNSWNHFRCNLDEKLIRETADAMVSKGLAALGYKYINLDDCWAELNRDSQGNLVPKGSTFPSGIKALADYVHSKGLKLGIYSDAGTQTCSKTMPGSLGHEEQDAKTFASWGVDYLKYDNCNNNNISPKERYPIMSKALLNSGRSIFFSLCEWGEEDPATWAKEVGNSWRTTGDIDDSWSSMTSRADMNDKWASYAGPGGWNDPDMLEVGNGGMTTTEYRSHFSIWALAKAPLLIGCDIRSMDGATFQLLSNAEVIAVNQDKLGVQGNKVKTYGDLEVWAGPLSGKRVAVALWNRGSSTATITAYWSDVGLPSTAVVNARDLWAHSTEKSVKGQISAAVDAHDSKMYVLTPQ
Summary of the method: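 Coffee bean alpha-galactosidase 2 nM, substrate 4-MU-alpha-Gal 80 uM, pH 4.5 citrate/Tween-20, 20 min RT. Cpd titration 0.7 nM–77 uM. Stop pH 10, fluorescence 365/440 nm; Hill-equation AC50.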

[20] = target: Alpha-galactosidase A (Homo sapiens) (UniProt P06280); assay: Counterscreen for Glucocerebrosidase Inhibitors: qHTS Assay for Human alpha-Galactosidase at pH 4.5 (AID 992); also: 0% is about no effect
Chain of Alpha-galactosidase A (Homo sapiens) (P06280 whole entry, looked up): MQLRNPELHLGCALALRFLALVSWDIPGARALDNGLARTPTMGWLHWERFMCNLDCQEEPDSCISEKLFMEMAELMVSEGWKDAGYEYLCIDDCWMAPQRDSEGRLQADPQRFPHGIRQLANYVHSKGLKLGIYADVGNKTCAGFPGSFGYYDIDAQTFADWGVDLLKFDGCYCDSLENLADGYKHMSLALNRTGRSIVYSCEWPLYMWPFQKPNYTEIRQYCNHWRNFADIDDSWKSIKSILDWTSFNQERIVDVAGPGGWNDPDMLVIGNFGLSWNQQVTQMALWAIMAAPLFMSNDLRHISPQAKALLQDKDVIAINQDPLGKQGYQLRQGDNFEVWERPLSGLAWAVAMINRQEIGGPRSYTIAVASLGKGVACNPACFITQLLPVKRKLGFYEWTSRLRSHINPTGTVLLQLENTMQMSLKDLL
Summary of the method: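 Enzyme at 2 nM final was combined with compound (0.7 nM to 77 uM) and 80 uM 4-methylumbelliferyl alpha-D-galactopyranoside in 50 mM citric acid, 0.005% Tween-20, pH 4.5. After 20 min at room temperature, fluorescence was read (Ex 365/Em 440 nm); AC50 came from Hill fits.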

[21] = target: alpha-glucosidase (Oryza sativa, rice) (UniProt Q653V4); assay: Counterscreen for Glucocerebrosidase Inhibitors: qHTS Assay for Rice alpha-Glucosidase at pH 5.0 (AID 997);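 also: 0% = full activity with enzyme and -100% = basal without enzyme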
Summary of the method: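 Rice alpha-glucosidase (4 nM final) with 400 uM 4-methylumbelliferyl-alpha-D-glucopyranoside in citrate buffer pH 5.0, 20 min at room temperature, stopped at pH 10; fluorescence 365/440 nm, compounds 0.7 nM–77 uM, AC50 from Hill fits.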

[22] = target: Alpha-galactosidase (Coffea arabica) (UniProt Q42656); assay: Counterscreen for Glucocerebrosidase Inhibitors: qHTS Assay for Coffee Bean alpha-Galactosidase at pH 5.9 (AID 998);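 also: plate controls were uninhibited enzyme for no effect and no-enzyme basal signal for full effect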
Summary of the method: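 Green coffee bean enzyme (2 nM) with 4-methylumbelliferyl alpha-D-galactopyranoside (80 uM) in 50 mM citric acid, 0.005% Tween-20, pH 5.9, 20 min at room temperature; compounds 0.7 nM–77 uM. Stopped at pH 10, fluorescence Ex365/Em440; Hill-fit AC50.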

[23] = measured here: cell count channel max response
[24] = measured here: lipid channel max response

CC(C)C[C@H](NC(=O)[C@H](Cc1ccccc1)NC(=O)CNC(=O)[C@H](CS)N(C(=O)[C@@H](N)Cc1ccc(O)cc1)C(C)(C)C)C(=O)N([C@H](C(=O)O)[C@H](C)O)C(C)(C)C (HELM PEPTIDE1{Y.[CC(C)(C)N([C@@H](CS)C(=O)[*:2])[*:1]].G.F.L.[C[C@H](O)[C@@H](C(=O)O)N(C(C)(C)C)[*:1]]}$$$$V2.0)
inactive: activity change, negative = inhibition [1] 12.2% [at 6.83 µM] | activity change, negative = inhibition [2] -10.6% [at 3.88 µM]

C[C@]12N[C@@H](Cc3ccccc31)c1ccccc12
12.1% [middle of 4 runs]: max response [8, 24]
active: Potency [7] 79.4 nM and 5.01 µM
11.5% [middle of 4 runs]: max response [8, 23]
inactive: outcome [3] | Potency [4] | activity change, negative = inhibition ([5]; at 17.2 µM (top of the series)) -0.0371% and -7.29% | outcome [6] | activity change, negative = inhibition ([8]; at 25.7 µM (top of the series)) 1.12% and -0.257% | activity change, negative = inhibition ([8]; at 57.5 µM (top of the series)) 2.32% and -0.0802% | Potency [9] | Potency [10] | Potency [1] | Potency [2]

C=CCN1CC[C@@]23c4c5ccc(O)c4O[C@H]2/C(=N\N=C2/CC[C@@]4(O)[C@H]6Cc7ccc(O)c8c7[C@@]4(CCN6CC=C)[C@@H]2O8)CC[C@]3(O)[C@@H]1C5
11.9%: max response [8, 24]
active: Potency [15] 12.6 µM
inactive: outcome [3] | Potency [4] | activity change, negative = inhibition ([5]; at 38 µM (top of the series)) -21.2% | Potency [11] > 46 µM | Potency [12] > 46 µM | outcome [6] | Potency [13] | activation [14] 0.657% | Potency [16] | outcome [17] | outcome [18] | outcome [19] | outcome [20] | outcome [21] | outcome [22] | activity change, negative = inhibition ([8]; at 57.5 µM (top of the series)) 1.28% | Potency [9] | Potency [10] | Potency [1] | Potency [2]
10.9%: max response [8, 23]
